Sampled rows, rich in hits. Any-hit rate of the full collection: about 0.81%.
TRHR agonist: agonists of human TRH receptor. P34981. TRHR cells, calcium flux fluo-8, FDSS agonist mode. activation, % at 2 µM. 0.18% of 360,000 active. AID 493084; in the data active = activation above about 30%
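TRHR-expressing cells, plated overnight in medium with 10% serum, were loaded with fluo-8 calcium dye at room temperature. After a 10 s baseline, library compound was pin-added and calcium release was recorded kinetically (ex 480/em 530) as agonist response.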
TRPML1 agonist: activates the human TRPML1 channel; Q9GZU1; TRPML1-expressing cells, Ca2+ dye fluorescence, FDSS; activation, % (concentration not given with the values); 0.12% of 410,000 active; AID 624414; in the data active = activation above about 50%; inconclusive = mostly about 30% to 49%
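Tetracycline-induced TRPML1-DL cells are seeded and incubated overnight before loading with a no-wash Ca2+ dye and quencher. Agonist activity is taken from the 110 s fluorescence read following compound pin-transfer on an FDSS, before EC80 54-4 challenge.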
TSG101-PTAP inh: blocks PTAP/TSG101 interaction to inhibit HIV-1 budding; Q99816; Fluorescence polarization, FITC-PTAP peptide / Tsg101 binding; Potency, µM (doses to about 115 µM), most hits filed as inhibitors; 340,000 tested, under 10 active; AID 493005; active = well fitted inhibition curve with a large enough effect in the main read-out, with a control signal flat, not every such curve was filed as active; inconclusive = small, poorly fitted or top-dose-only effect, or effect the other way, or a change in a side signal; inactive = no such curve, though single readings can be large or run the other way
Target sequence (Q99816 whole entry, looked up): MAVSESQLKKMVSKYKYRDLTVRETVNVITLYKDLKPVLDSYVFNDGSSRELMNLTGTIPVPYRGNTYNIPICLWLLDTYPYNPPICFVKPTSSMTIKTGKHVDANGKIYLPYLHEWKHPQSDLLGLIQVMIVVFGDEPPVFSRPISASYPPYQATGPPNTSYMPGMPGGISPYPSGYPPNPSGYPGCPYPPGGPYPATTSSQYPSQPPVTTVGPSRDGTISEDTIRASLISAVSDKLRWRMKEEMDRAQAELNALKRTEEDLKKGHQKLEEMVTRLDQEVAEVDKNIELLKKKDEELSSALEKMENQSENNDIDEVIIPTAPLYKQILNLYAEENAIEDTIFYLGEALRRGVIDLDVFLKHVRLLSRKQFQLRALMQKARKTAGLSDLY
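Steps: Tsg101 binding domain dispensed (10 uM final), compounds pinned in DMSO, FITC-labeled PTAP-motif peptide added (50 nM final); after 20 min binding at room temperature, polarization measured.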
TRHR PAM: allosterically enhances the human TRH receptor | TRHR cells, fluo-8 calcium fluorescence, EC20 TRH enhancement | enhancement, % at 2 µM | 0.66% of 360,000 active | AID 493056; in the data active = enhancement above about 30%
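Enhancer read-out: after compound pinning and an initial kinetic agonist-mode read, an EC20 of TRH (10 nM final) was injected and fluo-8 calcium signal (Ex 480/Em 530) followed at 1 s/cycle for 100 cycles in TRHR-expressing cells.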
TRPML1 blocker: blocks the human TRPML1 channel; 0.02% of 390,000 active; AID 624415; TRPML1-inducible cells, Ca2+ dye fluorescence, FDSS; stronger effect = lower value; inhibition of EC80 agonist-evoked calcium signal; activity change, negative = inhibition, % (concentration not given with the values); Q9GZU1; in the data active = activity change below about -50%; inconclusive = between about -30% and that limit;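 note: stimulus is agonist 54-4 at its EC80 concentration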
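Tet-induced TRPML1-DL cells loaded with Ca8 no-wash calcium dye were read kinetically on FDSS. Compound addition was followed by EC80 agonist 54-4 (4 uM final); inhibition was read over 110 s.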
Numbers stand for hits; i = inactive; ? = inconclusive; nt = no result given; ! = repeats disagree.

SMILES	TRHR agonist	TRPML1 agonist	TSG101-PTAP inh	TRHR PAM	TRPML1 blocker
Cc1ccc2nc(/C(C#N)=C/c3ccc(-c4ccccc4C(=O)O)o3)[nH]c2c1	70	?	?	i	i
Cc1ccc(S(=O)(=O)/N=C2\C=C(Nc3cccc(C(=O)O)c3)C(=O)c3ccccc32)cc1	i	i	i	i	i
COc1cccc(CN2CCN(Cc3cc(OC)c(OC)c(OC)c3)CC2)c1OC	i	i	i	i	i
O=C(C[n+]1ccccc1)c1ccc(O)c(O)c1	nt	i	nt	nt	nt
CCCOc1ccc(C(=O)NC(=S)NNC(=O)c2c(-c3ccccc3)noc2C)cc1	48	65	i	i	i
CCn1c(SC(C)C(=O)Nc2ccc(C)cc2)nnc1-c1ccccc1 (configuration not stated)	nt	i	nt	nt	nt
CC(=O)Nc1cccc2c1C(=O)N(c1ccccc1C)C2=O	i	i	i	i	i
N#C/C(=C\c1ccc(-c2ccccc2C(=O)O)o1)c1nc2ccccc2[nH]1	46!	i	?	i	i
N#C/C(=C\c1ccc(-c2ccc(F)cc2F)o1)c1nc2ccccc2[nH]1	78	?	nt	i	i
Cc1ccccc1Nc1nc(C#N)nc(NC2CCCC2)n1	i	nt	nt	i	nt
Cc1ccc(C(=O)NCC(c2ccco2)N2CCc3ccccc32)cc1C (configuration not stated)	i	i	i	i	i
COC(=O)Cc1c(C)c2ccc(OCC(=O)N(C)C)cc2oc1=O	i	i	i	30	i
O=[N+]([O-])c1ccc(/C=C/c2cc(Cl)nc3ccccc23)cc1	nt	i	nt	nt	nt
CCCN(C(=O)c1cc2c(Cl)nc3ccccc3c2s1)c1cccc(C)c1	i	i	nt	40	i
CCNC(=O)N1CCN(/[N+]([O-])=N/Oc2ccc([N+](=O)[O-])cc2[N+](=O)[O-])CC1	nt	i	nt	nt	i
Cc1ccc(-c2nc3cccc(C)n3c2Nc2ccc(F)cc2)o1	nt	i	nt	nt	nt
O=C(O)c1ccccc1-c1ccc(/C=c2\sc3nc4cc(Br)cnc4n3c2=O)o1	i	i	?	i	i
CC(C)(C)c1ccc(NC(=O)COC(=O)c2ccccc2OCC(=O)Nc2ccc(Br)cc2)cc1	nt	i	nt	nt	nt
Cc1ccccc1C(=O)NNC(=S)NC(=O)c1ccccc1	59	?	i	i	i
COc1ccc(N=Cc2sc(O)c3ccccc23)cc1	i	84	?	i	i
C/C(=N\Nc1ncnc2sc(C)c(C)c12)c1ccccn1	55	58	i	i	i
COc1ccc(N=Cc2c(O)c3ccccc3n2C(C)=O)cc1	34	i	?	i	i
Cc1ccc(/C=N/NC(=O)Cn2cnc3ccccc32)o1	i	i	i	i	i
Cc1cccc(Cn2cc(S(=O)(=O)c3ccccc3)c(=O)c3cc(F)c(N4CCOCC4)cc32)c1	i	i	nt	38	i
CCOC(=O)c1ccc(-c2ccc(/C=C(\C#N)c3nc4ccc(C)cc4[nH]3)o2)cc1	120	51	nt	i	i
SMILES	TRHR agonist	TRPML1 agonist	TSG101-PTAP inh	TRHR PAM	TRPML1 blocker
CN(C)c1nc(C#N)nc(N(C)C)n1	i	i	i	33	i
C(=C\c1nc2ccccc2s1)/c1ccc2c(c1)OCO2	nt	i	nt	nt	nt
CC(=O)N1C(c2ccccc2O)C[C@]2(C)CC(=O)NC12 (some centres not stated)	i	i	i	36	i
CCC(C)c1ccc(S(=O)(=O)Nc2cccnc2)cc1 (configuration not stated)	i	i	i	i	i
C(=C\c1ccco1)/C1=NN(c2ccccc2)C(c2ccco2)C1 (configuration not stated)	i	i	i	i	i
Cc1ccc(/C=N\NC(=O)Cn2nnc3ccccc32)o1	i	i	i	33	i
O=C(CCN1C(=O)CSc2ccccc21)Nc1ccc(OC(F)(F)F)cc1	i	i	i	33	i
Cc1ccc2cccc(O)c2n1	nt	i	nt	nt	nt
CC1CN(c2ccc(NC(=O)c3ccco3)cc2C(=O)O)CC(C)O1 (configuration not stated)	i	i	i	30	i
CN(C)c1ccc(/C=C/c2ccnc3c(Cl)ccc(Cl)c23)cc1	nt	64	nt	nt	nt
CNc1cc(C(=O)O)nc2ccccc12	nt	i	nt	nt	nt
CC(=O)CC(=O)Nc1cccc2c1CCCC2	i	i	i	i	i
COc1ccc(-n2c(O)c(C=Nc3ccccc3)c3ccccc3c2=O)cc1	i	i	i	i	i

Compound activity as filed in PubChem.
